The values below come from PubChem BioAssay (NCATS).

Results filed as inconclusive are left out. Values without a mark were called inactive. Activity calls are given as the source filed them. The call rests on the fitted dose curve; in most records, active means well fitted curve in the direction sought with a large enough effect; inconclusive means small, poorly fitted or top-dose-only effect, or another doubt; inactive means no such curve, though single readings can be large; an effect the other way counts as inactive or inconclusive.

One experiment relates to CRL-7250. The experiment in a line: Cytotoxic Profiling of Annotated Libraries Using Quantitative High-Throughput Screening (AID 1296008). Further: nearly all actives have a fitted effect of over 60% in size. Further: potency means the concentration at half of the fitted maximal effect. On max response: on the % scale 0 is the no-effect control and ±100 the full control effect. The conditions noted are these: Five cell lines viability, CellTiter-Glo ATP luminescence, 48-72 h; max response: stronger effect = lower value. The method in brief:
(§1)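 Cells exposed to compounds for 48 or 72 hr at 37 degrees Celsius. Viability read as ATP-coupled luminescence with CellTiter-Glo after 10 min at room temperature.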
(In general: ATP-based viability assays read luminescence as a measure of living cells.)

Another experiment has as its system HEK293. The experiment is described as above. The following applies: Five cell lines viability, CellTiter-Glo ATP luminescence, 48-72 h; max response: stronger effect = lower value. In a few lines:
as §1

In experiment [1] the test system is HaCat. The experiment is described as above. The following applies: Five cell lines viability, CellTiter-Glo ATP luminescence, 48-72 h; max response: stronger effect = lower value. In a few lines:
as §1

Another experiment relates to KB-3-1. The experiment is described as above. The following applies: Five cell lines viability, CellTiter-Glo ATP luminescence, 48-72 h; max response: stronger effect = lower value. The method in brief:
as §1

Experiment [2] has as its system NIH3T3. Described as above. The conditions noted are these: Five cell lines viability, CellTiter-Glo ATP luminescence, 48-72 h; max response: stronger effect = lower value. In a few lines: as §1
Experiment [3] relates to HACAT. The experiment is described as follows: qHTS assay to identify novel small-molecules to repurpose for Merkel cell carcinoma treatment (AID 1296009). Further: nearly all actives have a fitted effect of over 60% in size. The following applies: MCC and control cell lines, CellTiter-Glo viability, 72 h; at 44.8 µM (top of the series) unless noted. The method in brief:
(§2)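 CellTiter-Glo luminescence after 72 hr compound exposure at 37 degree celsius gave cell viability. Libraries NPC and MIPE were run as 8- and 11-point dose responses; RLUs normalized to DMSO (negative) and no-cell (cytotoxicity) controls.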
For orientation: Quantitative high-throughput screening tests each substance at several concentrations.

For the next experiment, the system named is HEK293T. Described as above. The following applies: MCC and control cell lines, CellTiter-Glo viability, 72 h; series mostly up to 44.8 µM. The method in brief: as §2
Another experiment deals with C33A. The experiment in a line: Primary qHTS to identify gynecologic anti-cancer compounds using libraries of approved drugs and bioactive compounds (AID 1345084). Further: on the % scale 0 is the no-effect control and ±100 the full control effect; nearly all actives have a fitted effect of over 55% in size. The following applies: Gynecologic cancer cell panel viability, ATPlite luminescence, 48 h; series mostly up to 57.5 µM. In a few lines: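 Cytotoxicity screen measuring ATP content by luciferase luminescence. Each compound is applied at five concentrations for 48 h at 37 C with 5% CO2.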

The test system of experiment [4] is NIH3T3. The experiment in a line: qHTS assay to identify novel small-molecules to repurpose for Merkel cell carcinoma treatment (AID 1296009). Further: nearly all actives have a fitted effect of over 60% in size. The conditions noted are these: MCC and control cell lines, CellTiter-Glo viability, 72 h; at 44.8 µM (top of the series) unless noted. The method in brief:
as §2

As to `C=C1[C@H]2[C@H](O[C@@H]3O[C@H](COC(=O)/C=C/c4cc(OC)c(O)c(OC)c4)[C@@H](O)[C@H](O)[C@H]3O)OC=C(C(=O)O)[C@H]2C[C@@H]1O`, the result in the experiment with CRL-7250, in the experiment on HEK293, in the experiment on HaCat [1] and in the experiment on KB-3-1 was inactive. In the experiment with NIH3T3 [2], the max response was 4.54%. In addition, in the experiment with HACAT [3], the outcome was “inactive [at 17.4 µM]”. Further, the Potency result in the experiment on HEK293T and in the experiment on C33A was “inactive” each time.

Turning to `CC1=CC(=O)C2C(C)(C)CCCC2(C)C12CCC1(COC(=O)C1)O2` (stereo not given), the max response was -1.45% in the experiment with CRL-7250, 5.32% with KB-3-1 and -3.33% with NIH3T3 [2]. Also, the outcome in the experiment with HEK293, with HaCat [1] and in the experiment on HACAT [3] was inactive. In addition, the Potency entry in the experiment with HEK293T and in the experiment with C33A was “inactive” in each case.

`O=C(O[C@@H]1O[C@H](CO)[C@@H](O)[C@H](O)[C@H]1O)c1c(O)cc(O)cc1/C=C/c1ccccc1`: the max response in the experiment with CRL-7250 was 2.06%; with NIH3T3 [2] it was 3.61%. Besides, the call in the experiment with HEK293, in the experiment with HaCat [1] and in the experiment on KB-3-1 was inactive. In addition, in the experiment on HACAT [3], the outcome was “inactive [at 17.4 µM]”. In addition, the Potency result in the experiment on HEK293T and with C33A was “inactive” in each case.

`CN1C(=O)c2ccccc2-n2c(nc3ccccc3c2=O)[C@@]12O[C@H]2c1ccccc1`: the max response in the experiment on CRL-7250 is -8.37%; with HaCat [1] it was -0.431%. Also, the call with HEK293, in the experiment on KB-3-1, in the experiment on NIH3T3 [2] and in the experiment on NIH3T3 [4] was inactive. Also, the Potency result in the experiment on HEK293T and in the experiment with C33A was “inactive” each time.

Turning to `O=c1ccn([C@@H]2O[C@H](CO)[C@@H](O)[C@H]2O)c(=O)[nH]1`, the max response is -8.67% in the experiment with CRL-7250, 3.94% with HaCat [1] and 0.253% in the experiment on KB-3-1. Also, the molecule was classed as inactive with HEK293, in the experiment with NIH3T3 [2] and in the experiment on NIH3T3 [4]. In addition, the Potency entry with HEK293T and with C33A was “inactive” throughout.

With `OC[C@H]1O[C@@H](OC(CCCCc2ccc(O)cc2)CCc2ccc(O)cc2)[C@H](O[C@@H]2OC[C@](O)(CO)[C@H]2O)[C@@H](O)[C@@H]1O` (stereo not given in full), the max response was 3.53% with CRL-7250 and 2.54% with NIH3T3 [2]. The molecule was called inactive with HEK293, with HaCat [1] and in the experiment with KB-3-1. Further, the outcome with HACAT [3] is “inactive [at 17.4 µM]”. For the same molecule, the Potency result in the experiment with HEK293T and with C33A was “inactive” throughout.

`OC[C@H]1O[C@@H](n2cnc3c(NCc4ccc(O)cc4)ncnc32)[C@H](O)[C@@H]1O`: the Potency in the experiment with CRL-7250 is 6.51 µM (active). The result in the experiment with HEK293 and in the experiment with NIH3T3 [2] was inactive. Moreover, the max response is -13.2% in the experiment on HaCat [1] and -13.6% with KB-3-1. In the experiment on HEK293T, the Potency entry is “inactive”.

As for `Cc1cc(O)c(C(C)C)cc1O[C@@H]1O[C@H](CO)[C@@H](O)[C@H](O)[C@H]1O`, the results for the max response in the experiment on CRL-7250 and in the experiment on NIH3T3 [2] were -11.2% and 1.36%, respectively. Also, the call in the experiment with HEK293, in the experiment with HaCat [1], with KB-3-1 and in the experiment with HACAT [3] was inactive. Also, the Potency entry in the experiment with HEK293T and in the experiment on C33A was “inactive” throughout.

Consider `COc1cc(C/C(=C/NC(C)=O)N(CC(=O)Cc2ccccc2)C(C)=O)cc2c1OCO2`, for which the figures for the max response with CRL-7250, with KB-3-1 and with NIH3T3 [2] were -6.34%, 7.98% and 2.9%, respectively. Moreover, the outcome with HEK293 and in the experiment on HaCat [1] was inactive. Moreover, the outcome with HACAT [3] is “inactive [at 17.4 µM]”. Besides, the Potency result in the experiment with HEK293T and in the experiment on C33A was “inactive” throughout.
